GPR151 ag: human GPR151 activation. PathHunter beta-arrestin GPR151 cells, luminescence. activation, % at 11.2 µM. actives 1% (n = 650,000); in the data active = activation above about 4.9%
MITF inh: blocks human microphthalmia-associated transcription factor; AlphaScreen MITF homodimerization, bead proximity signal; inhibition, % at 2.6 µM; actives 0.91% (n = 650,000); in the data active = inhibition above about 50%
TEAD-YAP block: TEAD-YAP interaction inhibition | actives 1.4% (n = 640,000) | inhibition, % at 9.12 µM | HEK-TIYL cells, TEAD-Gal4/YAP UAS-luciferase luminescence; in the data active = inhibition above about 32%
FBW7 activator: activators of human E3 ligase FBW7 | Q969H0 | AlphaScreen FBW7–phospho-cyclin E peptide binding, activator screen | normalized activity (activation), % at 26.1 µM | actives 0.13% (n = 650,000) | AID 1259310; in the data active = normalized activity above about 1.9%;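 also: purified mutant Fbw7 with reduced substrate affinity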
Target sequence (Q969H0 whole entry, looked up): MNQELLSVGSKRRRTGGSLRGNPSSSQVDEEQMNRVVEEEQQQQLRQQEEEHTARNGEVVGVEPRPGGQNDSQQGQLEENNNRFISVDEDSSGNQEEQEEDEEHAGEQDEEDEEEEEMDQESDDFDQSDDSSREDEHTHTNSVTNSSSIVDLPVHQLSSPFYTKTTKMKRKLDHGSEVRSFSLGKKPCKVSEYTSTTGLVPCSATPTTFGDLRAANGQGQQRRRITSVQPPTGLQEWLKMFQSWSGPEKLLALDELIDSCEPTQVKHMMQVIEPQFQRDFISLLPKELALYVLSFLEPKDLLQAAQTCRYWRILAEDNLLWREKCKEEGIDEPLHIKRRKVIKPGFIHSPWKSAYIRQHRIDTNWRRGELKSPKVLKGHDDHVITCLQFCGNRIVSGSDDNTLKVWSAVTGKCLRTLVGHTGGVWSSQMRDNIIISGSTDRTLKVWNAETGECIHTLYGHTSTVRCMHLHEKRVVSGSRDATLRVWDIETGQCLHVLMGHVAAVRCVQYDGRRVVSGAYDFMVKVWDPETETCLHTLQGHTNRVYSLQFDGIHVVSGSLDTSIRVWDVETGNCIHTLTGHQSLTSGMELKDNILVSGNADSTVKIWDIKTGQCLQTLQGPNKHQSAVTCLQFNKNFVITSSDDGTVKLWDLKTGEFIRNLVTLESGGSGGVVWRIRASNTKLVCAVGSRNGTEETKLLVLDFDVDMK
Numbers stand for hits; i = inactive. A selection: hits, their analogues and other compounds. The true share with any hit is near 3.5%.

SMILES	GPR151 ag	MITF inh	TEAD-YAP block	FBW7 activator
CCOC1(OCC)N=C(N)C2(C#N)C(c3cccc(Br)c3)C12C#N (configuration not stated)	i	i	i	i
COc1cc(NC(=O)c2sc3ncnc(N(C)c4ccccc4)c3c2C)cc(OC)c1OC	i	i	49.8	i
CC(C)C(=O)Nc1cccc(C(=O)Nc2nnc(CCc3ccccc3)s2)c1	i	i	47.3	i
Cc1ccc(/C=C2/SC(=S)N(c3ccc(CC(=O)O)cc3)C2=O)o1	i	59	i	i
CN(C)CCn1c2ccccc2c2cnc(N)c(C#N)c21	i	i	93	i
O=C(Nc1ccnn1C1CCN(C(=O)c2cc3ccccc3o2)CC1)C1CC1	i	i	i	i
Cc1ccc(C(=O)Nc2ccc3oc(-c4cc(Cl)ccc4Cl)nc3c2)cc1[N+](=O)[O-]	i	i	i	i
COc1ccc2[nH]c(CN3CCC4(CC3)NC(=O)c3ccccc3O4)c(C)c2c1	i	i	68	i
CCN1C(=O)S/C(=C/c2cc(C)n(-c3ccccn3)c2C)C1=O	i	i	68.6	i
Nc1cc(=O)[nH]c(S/C=C/c2ccccc2)n1	i	i	34	i
CNC(=O)Cn1nc(-c2ccc(C)cc2)c2ccccc2c1=O	i	i	i	i
O=S(=O)(c1ccc(Cl)cc1)N1CCN(Cc2ccc(O)c3ncccc23)CC1	i	i	66.2	i
CCN1CCC(=NNC(=O)c2ccc(-n3c(C)ccc3C)cc2)CC1	i	i	i	i
COC(=O)c1cc(C)nc2c1C(=O)C(=O)C=C2N1CCOCC1	i	i	41.2	i
O=C(Nc1ccc(Cl)cn1)c1ccccc1[N+](=O)[O-]	i	i	43.0	i
Cc1csc(=O)n1CCC(=O)NC1CCCCCC1	i	i	i	i
Oc1ccccc1-c1nnc2n1N=C(c1ccc(F)cc1)CS2	i	i	i	i
COCCn1c(=NC(=O)CN2C(=O)CCC2=O)sc2cc(Br)ccc21	i	i	i	i
COC(=O)c1c(N)sc(C(=O)Nc2ccc(C)cc2C)c1C	i	i	76	i
O=C(Cc1ccccc1)Nn1c(SCC(=O)c2ccc(F)cc2)nc2ccccc2c1=O	i	i	i	i
CNC(=O)c1ccccc1Nc1cc(Nc2ccc(N3CCOCC3)cc2F)ncc1C(F)(F)F	i	i	67	i
Cc1nc2ccccc2nc1SCC(=O)NCc1ccccc1	i	i	i	i
CC(=O)N1CCc2c(sc(NC(=O)Cc3cccc4ccccc34)c2C(N)=O)C1	i	i	i	i
O=C(CCl)N1CCN(c2ccc([N+](=O)[O-])cc2)CC1	i	i	34	i
Cc1cc(C(=O)NCC(N)=O)c2c(C)nn(-c3ccccc3)c2n1	i	i	i	i
SMILES	GPR151 ag	MITF inh	TEAD-YAP block	FBW7 activator
CC[C@]1(O)CC2CN(CCc3c([nH]c4ccccc34)[C@@](C(=O)OC)(c3cc4c(cc3OC)N(C)[C@H]3[C@@](O)(C(=O)OC)[C@H](OC(C)=O)[C@]5(CC)C=CCN6CC[C@]43[C@@H]65)C2)C1 (some centres not stated)	i	i	59	i
COc1ccccc1C(=O)Nc1nnc(SCC(=O)Nc2ccc(C(C)=O)cc2)s1	i	i	i	i
CCOc1cc2c(cc1OC)C(c1ccc(OC)c(OC)c1)NCC2 (configuration not stated)	i	i	i	i
COc1ccc(N2CCN(C(=O)CN(c3ccccc3C)S(C)(=O)=O)CC2)cc1	i	72	i	i
O=C(Nc1ccc2oc(-c3cccc(F)c3)nc2c1)c1cc([N+](=O)[O-])ccc1Cl	i	i	37.0	i
Nc1c(C(=O)NCc2ccccc2)nnn1Cc1cccc(C(F)(F)F)c1	i	i	48	i
OCCNc1nc(Nc2cnccn2)nc2c1ncn2-c1ccsc1	i	i	i	i
CCCNc1nc(N2CCOCC2)nc2c1ncn2-c1ccsc1	i	i	50	i
O=C(O)c1cccc(N/N=C/c2ccccn2)c1	i	i	i	i
CC(=O)NC1=NN(C(C)=O)C(C)(c2ccc(OC(C)=O)cc2)S1 (configuration not stated)	i	i	66	i
CCOC(=O)CSc1ncnc2scc(-c3ccc(F)cc3)c12	i	i	i	2.4
CN(c1ncccc1CNc1cc(Nc2ccc3c(c2)CC(=O)N3)ncc1C(F)(F)F)S(C)(=O)=O	i	i	35	i
O=C(Nc1ccc(Cl)cc1)Nc1ccc(S(=O)(=O)Nc2ncccn2)cc1	i	i	i	2.5
CC[C@]1(O)C[C@H]2CN(CCc3c([nH]c4ccccc34)[C@H](C)[C@H]2c2cc3c(cc2OC)N(C=O)[C@H]2[C@@](O)(C(=O)OC)[C@H](C)[C@]4(CC)C=CCN5CC[C@]32[C@@H]54)C1	i	i	56	i
COC(=O)c1[nH]c2ccccc2c1Cl	i	i	i	i
O=C(Nc1ccc2oc(-c3cccc4c(Br)cccc34)nc2c1)c1ccccc1[N+](=O)[O-]	i	i	43.2	i
CC(C)OC(=O)c1c(-c2ccc(Br)cc2)csc1NC(=O)C1C2CCC(C2)C1C(=O)O (configuration not stated)	i	i	i	i
COCCNC(=O)c1cn2c3c(ccc(Cl)c3c1=O)OC(C)C2 (configuration not stated)	i	i	i	i
CC(=O)c1ccc2c(c1)[C@@H]1C=CC[C@@H]1[C@H](c1cc3c(cc1Br)OCO3)N2	i	i	52.9	i
CCOC(=O)c1ccc(NC(=O)CSc2nnc3c(n2)[nH]c2ccc(OC)cc23)cc1	i	i	i	i
COCCn1c(C)cc2c(c1=O)C(c1ccc(Cl)cc1)C(C(=O)OC)=C(N)O2 (configuration not stated)	i	i	i	i
COc1ccc(C(=O)c2oc3ccc(NC(C)=O)cc3c2C)cc1	i	i	i	i
COc1cc(NC(=O)c2sc3nc(N)c(C#N)cc3c2N)cc(OC)c1OC	i	i	i	i
CC(=O)Nc1ccc2c(c1)nc(CN1CCN(C(C)=O)CC1)n2C	i	i	i	i
C/C=C/c1ccc(OCCCN2CC(C)OC(C)C2)c(OC)c1 (configuration not stated)	i	i	i	i
Fc1ccccc1-c1cnc2ccc(NCc3ccco3)nn12	i	i	39	i
CCN(CC)C(=O)C1CCCN(Cc2cccc(OC)c2OC)C1 (configuration not stated)	i	i	i	i
COc1cc(/C=C2\C(=O)ON=C2c2ccccc2)ccc1OCc1ccc(Cl)cc1	i	i	i	i
CCn1nnc2c(NCc3ccc4[nH]c(C)cc4c3)ncnc21	i	i	65	i

Bioassay records as filed in PubChem.
